Records with an inconclusive call do not appear. The source made the active and inactive calls. The calls were made as follows: active = hit-call score of the fitted dose curve at least 0.9, where 1 is the maximum; inconclusive = response in the unintended direction; inactive = score below 0.9.
How the values were obtained:
[1] = target: human MAP Kinase-Activated Protein Kinase 2 (MAPKAPK2), MAPKAPK2 (gene 9261) (UniProt P49137); test: NVS_ENZ_hMAPKAPK2: NovaScreen (NVS) Enzymatic Assay for human MAP Kinase-Activated Protein Kinase 2 (MAPKAPK2) (AID 2283178)
human MAP Kinase-Activated Protein Kinase 2 (MAPKAPK2), MAPKAPK2 (gene 9261), sequence (P49137 whole entry, looked up): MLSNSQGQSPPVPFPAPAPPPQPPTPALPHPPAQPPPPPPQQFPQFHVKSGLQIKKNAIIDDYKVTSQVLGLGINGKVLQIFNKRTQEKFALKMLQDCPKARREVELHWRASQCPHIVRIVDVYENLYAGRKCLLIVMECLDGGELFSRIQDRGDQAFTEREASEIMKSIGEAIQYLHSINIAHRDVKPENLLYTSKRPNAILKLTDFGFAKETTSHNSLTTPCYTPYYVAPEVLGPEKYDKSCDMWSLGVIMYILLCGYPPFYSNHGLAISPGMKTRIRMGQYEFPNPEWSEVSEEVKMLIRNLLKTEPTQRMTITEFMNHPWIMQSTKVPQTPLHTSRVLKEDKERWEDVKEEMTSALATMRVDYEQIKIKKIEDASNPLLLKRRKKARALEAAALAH
Summary of the method: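 Cell-free recombinant human MAPKAPK2 activity measured by fluorescence with electrophoretic mobility shift separation of substrate and product, 1 hr after dosing. Loss of signal versus DMSO; primary screen at 25 uM, concentration-response up to 50 uM.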

[2] = target: human Matrix Metalloproteinase-2 (MMP2), MMP2 (gene 4313) (UniProt P08253); test: NVS_ENZ_hMMP2: NovaScreen (NVS) Enzymatic Assay for human Matrix Metalloproteinase-2 (MMP2) (AID 2283184)
human Matrix Metalloproteinase-2 (MMP2), MMP2 (gene 4313), sequence (P08253 whole entry, looked up): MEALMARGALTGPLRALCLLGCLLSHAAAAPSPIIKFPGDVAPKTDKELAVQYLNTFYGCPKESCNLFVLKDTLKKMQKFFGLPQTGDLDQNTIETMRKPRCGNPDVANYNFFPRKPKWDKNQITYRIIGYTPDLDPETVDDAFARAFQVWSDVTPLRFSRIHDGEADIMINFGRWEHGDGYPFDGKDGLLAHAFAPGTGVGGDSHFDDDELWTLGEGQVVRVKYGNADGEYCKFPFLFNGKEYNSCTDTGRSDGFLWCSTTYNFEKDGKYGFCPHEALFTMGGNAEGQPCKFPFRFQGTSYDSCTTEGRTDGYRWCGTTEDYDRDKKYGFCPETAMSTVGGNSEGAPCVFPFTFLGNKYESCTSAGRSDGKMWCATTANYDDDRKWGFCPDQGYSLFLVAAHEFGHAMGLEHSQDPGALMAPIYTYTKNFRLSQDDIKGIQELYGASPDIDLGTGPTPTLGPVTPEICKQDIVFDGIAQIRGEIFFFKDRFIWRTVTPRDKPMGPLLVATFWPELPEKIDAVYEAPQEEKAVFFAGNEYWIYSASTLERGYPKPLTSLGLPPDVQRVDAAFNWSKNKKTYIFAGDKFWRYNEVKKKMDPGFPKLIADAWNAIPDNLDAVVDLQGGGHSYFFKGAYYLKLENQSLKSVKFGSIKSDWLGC
Summary of the method: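 Cell-free recombinant MMP2 activity with a fluorescent substrate, read 1 h after dosing. Primary screen in duplicate at 25 uM; actives then run in concentration series; loss of signal fitted versus DMSO.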

[3] = target: Mitogen-activated protein kinase 3 (Homo sapiens) (UniProt P27361); test: NVS_ENZ_hMAPK3: NovaScreen (NVS) Enzymatic Assay for human Mitogen-Activated Protein Kinase 3 (MAPK 3) (AID 2283177)
Mitogen-activated protein kinase 3 (Homo sapiens), sequence (P27361 whole entry, looked up): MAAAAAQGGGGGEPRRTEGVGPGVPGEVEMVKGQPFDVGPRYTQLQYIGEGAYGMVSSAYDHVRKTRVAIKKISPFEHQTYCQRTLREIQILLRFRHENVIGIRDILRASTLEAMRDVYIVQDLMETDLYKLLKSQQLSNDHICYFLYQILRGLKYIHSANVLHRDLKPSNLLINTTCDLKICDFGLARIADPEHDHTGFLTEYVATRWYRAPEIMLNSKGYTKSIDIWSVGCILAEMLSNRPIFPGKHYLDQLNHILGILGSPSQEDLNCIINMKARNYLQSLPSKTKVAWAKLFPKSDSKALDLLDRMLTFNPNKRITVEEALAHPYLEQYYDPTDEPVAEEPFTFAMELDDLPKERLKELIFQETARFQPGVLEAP
Summary of the method: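 Cell-free enzymatic assay with recombinant protein and specific substrate; fluorescence and electrophoretic mobility shift read-out 1 h after dosing. Primary screen duplicate at 25 uM; actives then run in concentration-response up to 50 uM, loss of signal versus DMSO.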

[4] = target: human Matrix Metalloproteinase-7 (MMP7), MMP7 (gene 4316) (UniProt P09237); test: NVS_ENZ_hMMP7: NovaScreen (NVS) Enzymatic Assay for human Matrix Metalloproteinase-7 (MMP7) (AID 2283183)
human Matrix Metalloproteinase-7 (MMP7), MMP7 (gene 4316), sequence (P09237 whole entry, looked up): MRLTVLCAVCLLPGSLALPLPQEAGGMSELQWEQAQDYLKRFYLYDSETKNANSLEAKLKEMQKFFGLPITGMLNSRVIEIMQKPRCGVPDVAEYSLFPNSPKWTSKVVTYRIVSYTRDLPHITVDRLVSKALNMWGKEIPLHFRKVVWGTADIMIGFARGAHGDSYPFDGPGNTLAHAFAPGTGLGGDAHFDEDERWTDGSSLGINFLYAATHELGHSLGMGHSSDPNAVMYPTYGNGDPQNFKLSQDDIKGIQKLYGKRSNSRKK
Summary of the method: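 Cell-free fluorescence enzymatic assay read 1 h after compound addition, activity loss analyzed against DMSO. Primary duplicate testing at 25 uM; compounds meeting threshold rerun in singleton concentration-response up to 50 uM.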

[5] = target: human Janus Kinase 2 (Jak2), JAK2 (gene 3717) (UniProt O60674); test: NVS_ENZ_hJak2: NovaScreen (NVS) Enzymatic Assay for human Janus Kinase 2 (Jak2) (AID 2283169)
human Janus Kinase 2 (Jak2), JAK2 (gene 3717), sequence (O60674 whole entry, looked up): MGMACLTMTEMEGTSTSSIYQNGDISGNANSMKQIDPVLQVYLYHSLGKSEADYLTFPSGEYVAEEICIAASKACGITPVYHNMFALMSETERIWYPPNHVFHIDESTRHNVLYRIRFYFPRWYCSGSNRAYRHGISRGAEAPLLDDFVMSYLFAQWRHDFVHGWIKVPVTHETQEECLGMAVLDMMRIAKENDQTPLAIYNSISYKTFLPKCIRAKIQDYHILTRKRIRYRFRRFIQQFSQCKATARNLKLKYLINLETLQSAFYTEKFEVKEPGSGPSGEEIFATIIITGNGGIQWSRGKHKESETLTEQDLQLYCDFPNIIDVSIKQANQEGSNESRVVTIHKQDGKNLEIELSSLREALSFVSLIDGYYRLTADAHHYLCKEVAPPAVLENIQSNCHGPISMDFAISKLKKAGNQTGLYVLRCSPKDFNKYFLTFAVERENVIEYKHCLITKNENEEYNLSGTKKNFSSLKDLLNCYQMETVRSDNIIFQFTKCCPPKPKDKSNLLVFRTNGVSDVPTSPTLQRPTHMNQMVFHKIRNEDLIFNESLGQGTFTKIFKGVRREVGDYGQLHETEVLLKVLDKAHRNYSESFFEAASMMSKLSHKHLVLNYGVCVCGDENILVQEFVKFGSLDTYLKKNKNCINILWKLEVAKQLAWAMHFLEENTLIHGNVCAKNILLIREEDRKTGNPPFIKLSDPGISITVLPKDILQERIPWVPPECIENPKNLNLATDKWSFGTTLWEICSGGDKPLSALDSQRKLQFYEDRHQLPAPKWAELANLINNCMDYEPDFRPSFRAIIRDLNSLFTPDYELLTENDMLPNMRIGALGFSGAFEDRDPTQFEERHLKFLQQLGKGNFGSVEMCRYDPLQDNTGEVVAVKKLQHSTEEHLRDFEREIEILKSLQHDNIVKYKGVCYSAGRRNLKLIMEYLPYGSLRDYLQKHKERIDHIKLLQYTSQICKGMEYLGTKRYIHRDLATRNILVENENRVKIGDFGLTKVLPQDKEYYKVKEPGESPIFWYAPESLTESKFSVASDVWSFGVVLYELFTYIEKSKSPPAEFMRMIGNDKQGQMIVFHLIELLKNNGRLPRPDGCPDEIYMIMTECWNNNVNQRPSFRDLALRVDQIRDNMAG
Summary of the method: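 Cell-free recombinant human JAK2 enzyme activity assay, fluorescence/electrophoretic mobility shift read 1 h after dosing. Screened in duplicate at 25 uM, then concentration-response up to 50 uM; activity as signal loss relative to DMSO.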

[6] = target: human LYN Proto-Oncogene, Src family Tyrosine Kinase (LynA), LYN (gene 4067) (UniProt P07948); test: NVS_ENZ_hLynA: NovaScreen (NVS) Enzymatic Assay for human LYN Proto-Oncogene, Src family Tyrosine Kinase (LynA) (AID 2283173)
Summary of the method: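 Recombinant kinase with fluorescent substrate; product separated from substrate by electrophoretic mobility shift and read 1 h after dosing. Duplicate screen at 25 uM, then concentration-response up to 50 uM; activity scored as signal loss against DMSO.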

[7] = target: Collagenase 3 (Homo sapiens) (UniProt P45452); test: NVS_ENZ_hMMP13: NovaScreen (NVS) Enzymatic Assay for human Matrix Metalloproteinase-13 (MMP13) (AID 2283182)
Procedure: NVS_ENZ_hMMP13 is a biochemical, single-readout assay that uses extracted gene-proteins in a cell-free assay. Measurements were taken 1 hour after chemical dosing in a 96-well plate.NVS_ENZ_hMMP13 is one of one assay component(s) measured or calculated from the NVS_ENZ_hMMP13 assay. It is designed to make measurements of enzyme activity, a form of enzyme reporter, as detected with fluorescence intensity signals by Fluorescence technology.Data from the assay component NVS_ENZ_hMMP13 was analyzed into 1 assay endpoint. This assay endpoint, NVS_ENZ_hMMP13, was analyzed in the positive analysis fitting direction relative to DMSO as the negative control and baseline of activity. Using a type of enzyme reporter, loss-of-signal activity can be used to understand changes in the enzymatic activity as they relate to the gene MMP13. Furthermore, this assay endpoint can be referred to as a primary readout, because this assay has produced multiple assay endpoints where this one serves a enzymatic activity function. To generalize the intended target to other relatable targets, this assay endpoint is annotated to the protease intended target family, where the subfamily is matrix metalloproteinase.
Binding assays used specific radioligands (tritiated, iodinated) with non-radioactive competitive displacement ligands in agonist or antagonist protocols (as indicated) and various reference compounds and inhibitors to titrate specific binding to receptors and transporters. Most enzyme assays (CYPs, kinases, phosphatases, proteases, HDACs) used recombinant protein and specific substrates (fluorescence mostly, some colorimetric and radioactive) and inhibitors, followed by a biochemical separation of substrate and product. All assays for the biochemical HTS were initially run in duplicate at a single concentration (10 uM for CYP450 assays and 25 uM for all others). Assay-chemical combinations meeting a pre-defined threshold (e.g., 30% inhibition and other criteria defined below) were then run in singleton concentration-response format with maximum concentration of 20 uM for CYPs and 50 uM for all others. Each assay was run with positive and negative controls, and concurrent controls on every plate. The follow-up (secondary) screen tested active chemical-pairs in concentration series, as well as a few additional assays not tested in the primary screen, some selected negative inactives, and several cases re-run in the concentration series for confirmatory purposes.

[8] = target: human Matrix Metalloproteinase-3 (MMP3), MMP3 (gene 4314) (UniProt P08254); test: NVS_ENZ_hMMP3: NovaScreen (NVS) Enzymatic Assay for human Matrix Metalloproteinase-3 (MMP3) (AID 2283185)
human Matrix Metalloproteinase-3 (MMP3), MMP3 (gene 4314), sequence (P08254 whole entry, looked up): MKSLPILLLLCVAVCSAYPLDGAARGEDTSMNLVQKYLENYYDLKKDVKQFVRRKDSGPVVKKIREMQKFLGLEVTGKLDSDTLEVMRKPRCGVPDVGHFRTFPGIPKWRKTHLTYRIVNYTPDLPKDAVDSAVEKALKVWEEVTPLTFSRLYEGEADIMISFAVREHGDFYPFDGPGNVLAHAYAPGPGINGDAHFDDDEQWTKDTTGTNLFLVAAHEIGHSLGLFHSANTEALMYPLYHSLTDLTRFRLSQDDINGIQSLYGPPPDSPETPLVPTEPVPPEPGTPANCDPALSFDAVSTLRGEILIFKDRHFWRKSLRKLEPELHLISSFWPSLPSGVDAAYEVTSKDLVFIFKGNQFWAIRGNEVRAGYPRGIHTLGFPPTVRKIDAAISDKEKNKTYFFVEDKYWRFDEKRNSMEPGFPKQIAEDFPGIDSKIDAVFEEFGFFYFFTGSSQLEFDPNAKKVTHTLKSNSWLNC
Summary of the method: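 Cell-free recombinant human MMP3 activity, fluorescence intensity read 1 h after dosing. Primary screen duplicate at 25 uM, actives retested in concentration series; loss of signal vs DMSO baseline.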

[9] = target: human Insulin Receptor (InsR), INSR (gene 3643) (UniProt P06213); test: NVS_ENZ_hInsR: NovaScreen (NVS) Enzymatic Assay for human Insulin Receptor (InsR) (AID 2283168)
human Insulin Receptor (InsR), INSR (gene 3643), sequence (P06213 whole entry, looked up): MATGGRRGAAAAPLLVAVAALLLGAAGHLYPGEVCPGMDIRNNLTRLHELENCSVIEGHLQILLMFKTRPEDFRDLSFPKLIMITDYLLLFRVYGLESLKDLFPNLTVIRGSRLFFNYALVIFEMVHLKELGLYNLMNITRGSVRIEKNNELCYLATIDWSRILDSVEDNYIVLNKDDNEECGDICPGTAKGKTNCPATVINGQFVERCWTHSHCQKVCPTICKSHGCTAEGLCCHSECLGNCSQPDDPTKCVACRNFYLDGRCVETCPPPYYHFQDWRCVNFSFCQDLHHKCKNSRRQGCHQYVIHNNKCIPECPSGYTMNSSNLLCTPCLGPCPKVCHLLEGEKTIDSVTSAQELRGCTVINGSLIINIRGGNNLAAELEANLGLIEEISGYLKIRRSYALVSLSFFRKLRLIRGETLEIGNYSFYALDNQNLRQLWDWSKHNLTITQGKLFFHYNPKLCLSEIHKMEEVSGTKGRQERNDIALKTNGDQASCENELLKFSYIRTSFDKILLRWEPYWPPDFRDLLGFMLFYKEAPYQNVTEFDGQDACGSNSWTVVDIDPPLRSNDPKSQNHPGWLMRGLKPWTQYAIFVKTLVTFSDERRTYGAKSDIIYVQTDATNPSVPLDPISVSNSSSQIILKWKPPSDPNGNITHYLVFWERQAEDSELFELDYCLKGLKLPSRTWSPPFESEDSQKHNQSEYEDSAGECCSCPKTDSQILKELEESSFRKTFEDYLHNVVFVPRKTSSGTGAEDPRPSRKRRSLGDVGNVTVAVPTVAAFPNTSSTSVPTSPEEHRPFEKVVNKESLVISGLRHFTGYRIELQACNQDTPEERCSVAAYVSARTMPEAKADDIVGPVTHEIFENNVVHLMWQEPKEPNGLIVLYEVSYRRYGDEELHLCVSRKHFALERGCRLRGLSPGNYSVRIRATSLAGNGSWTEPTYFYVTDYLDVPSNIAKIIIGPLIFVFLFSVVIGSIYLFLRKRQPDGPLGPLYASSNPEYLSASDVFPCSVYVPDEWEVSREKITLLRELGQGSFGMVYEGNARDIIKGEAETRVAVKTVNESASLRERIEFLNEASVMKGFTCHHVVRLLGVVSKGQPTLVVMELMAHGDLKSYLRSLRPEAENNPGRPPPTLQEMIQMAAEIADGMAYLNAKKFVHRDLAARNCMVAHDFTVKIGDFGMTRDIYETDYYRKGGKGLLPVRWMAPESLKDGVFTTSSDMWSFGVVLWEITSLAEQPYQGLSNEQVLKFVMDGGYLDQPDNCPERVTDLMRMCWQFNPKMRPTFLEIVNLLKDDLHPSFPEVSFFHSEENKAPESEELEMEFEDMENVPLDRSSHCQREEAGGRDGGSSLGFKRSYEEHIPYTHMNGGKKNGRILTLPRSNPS
Summary of the method: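 Fluorescent substrate phosphorylation by recombinant kinase, product resolved by electrophoretic mobility shift, read 1 h after dosing. Screened in duplicate at 25 uM; hits (e.g., 30% inhibition) run in concentration-response to 50 uM; DMSO as baseline.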

Cc1ncc([C@@H](CCCCCCc2ccc3c(n2)NCCC3)CC(=O)O)cn1
outcome [1]: inactive

Cn1c(=O)c2[nH]cnc2n(C)c1=O
outcome [1]: inactive

OC(CCl)CCl
outcome [1]: inactive

CC(=O)c1ccccc1
AC50 [2]: 26.7 µM (active)

CC[C@H](C)C(=O)O[C@H]1C[C@H](O)C=C2C=C[C@H](C)[C@H](CC[C@@H](O)C[C@@H](O)CC(=O)O)[C@H]21
outcome [3]: inactive | outcome [4]: inactive | outcome [2]: inactive

O=C(NO)C1(NS(=O)(=O)c2ccc(Oc3ccc(F)cc3)cc2)CCOCC1
outcome [5]: inactive | outcome [6]: inactive | outcome [1]: inactive | AC50 [7]: 0.00244 µM (active) | AC50 [4]: 14.7 µM (active) | AC50 [8]: 1.92 µM (active)

CC(C)C(=O)Nc1ccc([N+](=O)[O-])c(C(F)(F)F)c1
outcome [4]: inactive | AC50 [2]: 12.7 µM (active)

CCc1ccc(O)c(C(C)(C)C)c1
outcome [5]: inactive

c1ccc2ncccc2c1
outcome [1]: inactive

OC(Cn1cncn1)(Cn1cncn1)c1ccc(F)cc1F
outcome [5]: inactive

COCc1nnc(-c2ccc[n+]([O-])c2)n1-c1c(Cl)c(Cl)cc2[nH]c(=O)c(=O)[nH]c12
AC50 [7]: 21.5 µM (active) | AC50 [2]: 7.26 µM (active)

CCCCC(CC)C(=O)OCCOCCOCCOC(=O)C(CC)CCCC (stereo unspecified)
outcome [1]: inactive

Cc1ccc(S(=O)(=O)NC(=O)NN2CCCCCC2)cc1
outcome [4]: inactive

CCCOc1ccc(S(=O)(=O)N2CCN(CC)CC2)cc1-c1nc2c(CC)n(Cc3ccccn3)nc2c(=O)[nH]1
outcome [9]: inactive

O=S(=O)(O)c1ccc(N=Nc2c(O)ccc3cc(S(=O)(=O)O)ccc23)cc1
AC50 [7]: 14.8 µM (active) | AC50 [2]: 4.96 µM (active) | AC50 [8]: 19.4 µM (active)
